Columns and labels:
Experiment in all cases: DAPPL (digital affinity profiling via proximity ligation, sequencing); 10 mM Tris-HCl pH 7.5, 50 mM NaCl, 1 mM DTT, 4% glycerol, room temperature, 30 min; GST-TFs on glutathione beads, 16-mer random dsDNA library, 0.1% formaldehyde crosslink after washing; high values mean tight binding
Conditions in all cases: protein: recombinant; tags: N-terminal GST; dsDNA, one strand shown
ELK1 = molecular target: T1, ELK1 (Homo sapiens, UniProt P19419 1-428)
T1 sequence: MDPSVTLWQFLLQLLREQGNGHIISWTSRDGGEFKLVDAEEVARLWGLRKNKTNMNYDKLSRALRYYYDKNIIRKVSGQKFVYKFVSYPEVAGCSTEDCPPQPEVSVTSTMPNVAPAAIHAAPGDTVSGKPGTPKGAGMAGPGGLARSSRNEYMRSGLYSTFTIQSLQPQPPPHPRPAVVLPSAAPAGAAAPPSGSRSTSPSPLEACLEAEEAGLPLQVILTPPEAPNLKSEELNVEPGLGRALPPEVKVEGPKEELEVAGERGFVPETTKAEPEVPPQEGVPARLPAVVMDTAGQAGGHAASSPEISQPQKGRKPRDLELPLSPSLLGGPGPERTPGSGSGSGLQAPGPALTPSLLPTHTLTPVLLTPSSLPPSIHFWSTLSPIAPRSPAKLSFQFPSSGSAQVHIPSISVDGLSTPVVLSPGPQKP
Method in brief: (§1)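 Sequencing on an Illumina NextSeq500 followed washing, crosslinking with 0.1% formaldehyde, proximity ligation (BsaI/T4 ligase, 1 h, 37 °C) and PCR amplification of pools that had been incubated for 30 min at room temperature with 200 nmole of a random double-stranded 16-mer DNA library in Tris/NaCl/DTT/glycerol buffer. Each pool held DNA-barcoded human transcription factors, expressed in yeast as GST fusions and captured on glutathione beads, plus a tag-only sample. Binding signal is a hexamer's read frequency for a factor divided by its frequency in the tag-only sample.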

GABPA = molecular target: T2, GABPA (Homo sapiens, UniProt Q06546 1-454)
T2 sequence: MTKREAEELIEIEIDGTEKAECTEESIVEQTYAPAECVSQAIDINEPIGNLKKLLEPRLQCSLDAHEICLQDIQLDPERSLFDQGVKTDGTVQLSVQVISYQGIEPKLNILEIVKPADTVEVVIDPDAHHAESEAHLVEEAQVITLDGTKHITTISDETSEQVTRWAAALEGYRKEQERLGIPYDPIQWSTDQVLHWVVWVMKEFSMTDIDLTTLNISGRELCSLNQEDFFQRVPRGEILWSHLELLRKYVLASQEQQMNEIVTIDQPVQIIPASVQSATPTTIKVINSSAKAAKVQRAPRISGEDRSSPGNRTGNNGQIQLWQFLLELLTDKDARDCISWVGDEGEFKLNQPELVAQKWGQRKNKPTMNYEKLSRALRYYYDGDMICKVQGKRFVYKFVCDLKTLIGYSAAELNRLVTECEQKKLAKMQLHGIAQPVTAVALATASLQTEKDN
Method in brief: as §1

ERG = molecular target: T3, ERG (Homo sapiens, UniProt P11308 1-479)
T3 sequence: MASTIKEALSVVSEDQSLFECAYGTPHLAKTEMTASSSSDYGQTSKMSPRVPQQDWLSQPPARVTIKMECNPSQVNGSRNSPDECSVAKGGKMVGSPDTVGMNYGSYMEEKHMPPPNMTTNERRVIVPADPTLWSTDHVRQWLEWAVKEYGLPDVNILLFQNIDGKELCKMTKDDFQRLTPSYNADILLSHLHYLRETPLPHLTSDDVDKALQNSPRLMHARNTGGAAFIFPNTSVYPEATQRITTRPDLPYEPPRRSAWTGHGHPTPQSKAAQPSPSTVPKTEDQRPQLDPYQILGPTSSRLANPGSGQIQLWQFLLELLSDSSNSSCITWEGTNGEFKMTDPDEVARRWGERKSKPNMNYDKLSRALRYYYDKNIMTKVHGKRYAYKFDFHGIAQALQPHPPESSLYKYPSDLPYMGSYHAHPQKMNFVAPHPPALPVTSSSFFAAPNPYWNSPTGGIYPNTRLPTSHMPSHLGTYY
Method in brief: as §1

ELF1 = ELF1 (Homo sapiens, UniProt P32519 1-619)
ELF1, sequence (P32519 whole entry): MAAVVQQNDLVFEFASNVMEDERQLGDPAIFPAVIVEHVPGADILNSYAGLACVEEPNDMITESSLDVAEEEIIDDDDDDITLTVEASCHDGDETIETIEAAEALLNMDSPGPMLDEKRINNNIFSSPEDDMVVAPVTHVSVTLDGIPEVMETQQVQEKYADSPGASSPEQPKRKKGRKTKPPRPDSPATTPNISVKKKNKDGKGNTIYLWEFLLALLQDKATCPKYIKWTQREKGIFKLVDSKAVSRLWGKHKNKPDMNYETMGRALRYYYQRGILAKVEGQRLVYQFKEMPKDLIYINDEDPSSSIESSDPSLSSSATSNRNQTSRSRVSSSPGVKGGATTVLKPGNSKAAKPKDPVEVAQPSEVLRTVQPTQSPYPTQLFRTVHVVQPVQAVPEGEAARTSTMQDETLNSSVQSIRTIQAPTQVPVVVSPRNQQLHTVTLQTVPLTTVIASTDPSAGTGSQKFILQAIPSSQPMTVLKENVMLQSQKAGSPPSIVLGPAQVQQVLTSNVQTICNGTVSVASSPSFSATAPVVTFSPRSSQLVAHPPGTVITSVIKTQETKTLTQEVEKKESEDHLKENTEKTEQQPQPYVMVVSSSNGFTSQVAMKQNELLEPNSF
Method in brief: as §1

EHF = molecular target: T4, EHF (Homo sapiens, UniProt Q9NZC4 1-300)
T4 sequence: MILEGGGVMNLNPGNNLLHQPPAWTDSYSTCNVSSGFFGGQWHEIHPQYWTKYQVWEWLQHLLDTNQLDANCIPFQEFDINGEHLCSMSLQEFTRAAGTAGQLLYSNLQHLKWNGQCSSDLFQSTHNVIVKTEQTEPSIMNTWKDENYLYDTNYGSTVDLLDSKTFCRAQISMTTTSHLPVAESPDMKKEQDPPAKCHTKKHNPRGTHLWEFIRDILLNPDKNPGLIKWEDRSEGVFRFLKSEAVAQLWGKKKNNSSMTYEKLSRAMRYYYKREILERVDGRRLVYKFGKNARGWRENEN
Method in brief: as §1

FEV = molecular target: T5, FEV (Homo sapiens, UniProt Q99581 1-238)
T5 sequence: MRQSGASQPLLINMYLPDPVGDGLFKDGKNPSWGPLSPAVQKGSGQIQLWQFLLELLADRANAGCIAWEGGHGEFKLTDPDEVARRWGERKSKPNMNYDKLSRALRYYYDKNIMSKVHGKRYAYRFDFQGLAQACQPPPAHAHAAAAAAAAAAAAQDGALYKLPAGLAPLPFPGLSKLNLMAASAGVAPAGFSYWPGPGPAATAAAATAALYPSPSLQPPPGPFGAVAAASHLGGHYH
Method in brief: as §1

ETV5 = ETV5 (Homo sapiens, UniProt P41161 1-510)
ETV5, sequence (P41161 whole entry): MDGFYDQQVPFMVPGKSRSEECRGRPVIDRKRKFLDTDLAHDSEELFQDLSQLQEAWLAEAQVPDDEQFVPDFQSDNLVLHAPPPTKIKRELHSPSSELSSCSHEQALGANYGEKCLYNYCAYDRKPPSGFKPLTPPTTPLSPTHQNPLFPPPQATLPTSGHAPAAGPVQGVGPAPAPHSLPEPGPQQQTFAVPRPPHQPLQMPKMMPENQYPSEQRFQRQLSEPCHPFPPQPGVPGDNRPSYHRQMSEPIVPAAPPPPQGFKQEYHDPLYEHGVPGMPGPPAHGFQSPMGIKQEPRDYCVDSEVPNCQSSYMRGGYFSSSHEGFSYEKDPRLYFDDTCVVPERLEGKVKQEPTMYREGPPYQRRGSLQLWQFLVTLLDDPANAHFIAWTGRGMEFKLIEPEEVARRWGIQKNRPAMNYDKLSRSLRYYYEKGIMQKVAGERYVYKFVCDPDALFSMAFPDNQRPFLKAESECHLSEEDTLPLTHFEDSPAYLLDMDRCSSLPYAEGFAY
Method in brief: as §1

ELF4 = ELF4 (Homo sapiens, UniProt Q99607 1-663)
ELF4, sequence (Q99607 whole entry): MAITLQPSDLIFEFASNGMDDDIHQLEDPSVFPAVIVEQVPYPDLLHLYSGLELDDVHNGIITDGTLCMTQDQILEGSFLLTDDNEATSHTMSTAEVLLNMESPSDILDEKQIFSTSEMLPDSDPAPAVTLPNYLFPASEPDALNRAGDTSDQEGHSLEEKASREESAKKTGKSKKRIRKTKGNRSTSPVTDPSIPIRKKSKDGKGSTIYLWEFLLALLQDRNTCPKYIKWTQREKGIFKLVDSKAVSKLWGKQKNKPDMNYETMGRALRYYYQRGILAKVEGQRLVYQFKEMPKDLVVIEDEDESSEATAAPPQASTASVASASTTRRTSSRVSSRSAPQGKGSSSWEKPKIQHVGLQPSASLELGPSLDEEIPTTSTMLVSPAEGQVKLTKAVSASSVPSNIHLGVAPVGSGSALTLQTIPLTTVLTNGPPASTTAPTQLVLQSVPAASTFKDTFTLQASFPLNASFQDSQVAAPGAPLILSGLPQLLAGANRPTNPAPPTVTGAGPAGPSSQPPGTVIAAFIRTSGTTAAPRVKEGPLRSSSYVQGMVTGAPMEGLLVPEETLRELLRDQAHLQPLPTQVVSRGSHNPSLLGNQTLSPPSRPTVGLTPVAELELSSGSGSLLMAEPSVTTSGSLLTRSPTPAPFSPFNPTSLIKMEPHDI
Method in brief: as §1

ELK4 = molecular target: T6, ELK4 (Homo sapiens, UniProt P28324-2 1-405)
T6 sequence: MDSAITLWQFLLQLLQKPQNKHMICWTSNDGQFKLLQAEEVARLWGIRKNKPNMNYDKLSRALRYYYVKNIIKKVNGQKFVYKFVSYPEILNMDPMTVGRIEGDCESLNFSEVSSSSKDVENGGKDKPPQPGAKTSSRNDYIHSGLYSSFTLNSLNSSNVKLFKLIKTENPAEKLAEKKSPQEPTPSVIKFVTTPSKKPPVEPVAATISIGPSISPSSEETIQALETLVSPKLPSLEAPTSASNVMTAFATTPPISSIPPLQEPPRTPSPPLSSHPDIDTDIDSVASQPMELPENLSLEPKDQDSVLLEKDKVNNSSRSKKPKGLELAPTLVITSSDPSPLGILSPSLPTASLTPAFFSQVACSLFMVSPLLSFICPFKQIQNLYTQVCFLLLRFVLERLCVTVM
Method in brief: as §1

ELF3 = molecular target: T7, ELF3 (Homo sapiens, UniProt P78545 1-371)
T7 sequence: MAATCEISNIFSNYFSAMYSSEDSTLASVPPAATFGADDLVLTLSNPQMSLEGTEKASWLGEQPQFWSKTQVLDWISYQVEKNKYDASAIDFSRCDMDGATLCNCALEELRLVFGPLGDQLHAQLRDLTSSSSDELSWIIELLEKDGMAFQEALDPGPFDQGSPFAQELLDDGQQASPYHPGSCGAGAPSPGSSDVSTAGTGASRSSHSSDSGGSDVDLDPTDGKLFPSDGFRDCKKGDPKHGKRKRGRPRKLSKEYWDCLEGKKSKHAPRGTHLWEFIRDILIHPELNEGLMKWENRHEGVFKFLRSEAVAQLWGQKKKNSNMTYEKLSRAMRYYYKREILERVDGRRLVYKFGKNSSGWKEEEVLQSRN
Method in brief: as §1

ETV1 = ETV1 (Homo sapiens, UniProt P50549 1-477)
ETV1, sequence (P50549 whole entry): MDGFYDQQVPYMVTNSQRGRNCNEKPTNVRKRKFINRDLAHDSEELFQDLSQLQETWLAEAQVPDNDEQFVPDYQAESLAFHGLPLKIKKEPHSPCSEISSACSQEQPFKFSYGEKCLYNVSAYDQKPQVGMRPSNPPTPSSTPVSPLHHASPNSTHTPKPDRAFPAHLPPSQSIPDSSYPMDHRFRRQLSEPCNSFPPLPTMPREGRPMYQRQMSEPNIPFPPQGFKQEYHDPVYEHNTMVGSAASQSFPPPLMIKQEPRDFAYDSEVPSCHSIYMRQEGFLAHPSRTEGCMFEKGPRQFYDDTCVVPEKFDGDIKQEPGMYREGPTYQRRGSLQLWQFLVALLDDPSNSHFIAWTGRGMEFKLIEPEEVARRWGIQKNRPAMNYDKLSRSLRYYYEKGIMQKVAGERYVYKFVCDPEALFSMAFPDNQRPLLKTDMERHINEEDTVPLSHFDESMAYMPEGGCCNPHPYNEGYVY
Method in brief: as §1

ERF = molecular target: T8, ERF (Homo sapiens, UniProt P50548 1-548)
T8 sequence: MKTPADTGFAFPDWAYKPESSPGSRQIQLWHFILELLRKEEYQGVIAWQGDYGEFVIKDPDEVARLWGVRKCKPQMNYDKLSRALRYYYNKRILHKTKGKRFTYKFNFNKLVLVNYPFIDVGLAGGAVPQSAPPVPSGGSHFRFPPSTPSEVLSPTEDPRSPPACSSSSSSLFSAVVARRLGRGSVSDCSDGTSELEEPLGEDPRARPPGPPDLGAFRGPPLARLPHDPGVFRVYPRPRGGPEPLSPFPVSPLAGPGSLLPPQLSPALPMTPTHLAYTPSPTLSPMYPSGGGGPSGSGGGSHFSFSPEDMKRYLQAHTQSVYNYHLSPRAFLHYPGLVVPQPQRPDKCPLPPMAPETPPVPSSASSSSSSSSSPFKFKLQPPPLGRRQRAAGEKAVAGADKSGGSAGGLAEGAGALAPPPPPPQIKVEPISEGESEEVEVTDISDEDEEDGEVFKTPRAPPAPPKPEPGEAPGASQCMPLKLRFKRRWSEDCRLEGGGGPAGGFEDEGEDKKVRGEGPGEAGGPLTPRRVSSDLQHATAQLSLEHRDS
Method in brief: as §1

ETV3L = molecular target: T9, ETV3L (Homo sapiens, UniProt Q6ZN32 1-361)
T9 sequence: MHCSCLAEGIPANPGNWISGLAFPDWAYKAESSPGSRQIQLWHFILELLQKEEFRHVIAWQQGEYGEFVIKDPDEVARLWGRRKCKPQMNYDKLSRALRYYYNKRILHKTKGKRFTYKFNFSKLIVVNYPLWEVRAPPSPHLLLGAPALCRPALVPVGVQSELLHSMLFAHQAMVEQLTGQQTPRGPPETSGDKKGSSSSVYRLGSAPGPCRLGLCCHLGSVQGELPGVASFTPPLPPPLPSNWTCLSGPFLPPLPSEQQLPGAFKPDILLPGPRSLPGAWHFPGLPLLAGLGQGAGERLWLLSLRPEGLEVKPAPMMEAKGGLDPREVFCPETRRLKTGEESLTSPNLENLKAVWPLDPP
Method in brief: as §1

ETS2 = molecular target: T10, ETS2 (Homo sapiens, UniProt P15036 1-469)
T10 sequence: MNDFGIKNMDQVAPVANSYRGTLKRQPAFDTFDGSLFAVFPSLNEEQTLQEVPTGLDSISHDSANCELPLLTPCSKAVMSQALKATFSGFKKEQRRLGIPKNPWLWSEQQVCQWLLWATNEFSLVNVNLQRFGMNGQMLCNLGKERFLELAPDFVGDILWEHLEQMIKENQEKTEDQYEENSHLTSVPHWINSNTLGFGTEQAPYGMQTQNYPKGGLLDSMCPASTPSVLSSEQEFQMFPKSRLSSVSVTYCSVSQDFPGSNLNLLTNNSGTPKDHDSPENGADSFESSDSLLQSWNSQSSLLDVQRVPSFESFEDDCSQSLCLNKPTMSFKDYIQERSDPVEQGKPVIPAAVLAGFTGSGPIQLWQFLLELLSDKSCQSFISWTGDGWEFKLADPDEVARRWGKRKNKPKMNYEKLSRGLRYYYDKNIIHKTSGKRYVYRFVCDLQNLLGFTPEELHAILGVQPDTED
Method in brief: as §1

ETV7 = molecular target: T11, ETV7 (Homo sapiens, UniProt Q9Y603 1-341)
T11 sequence: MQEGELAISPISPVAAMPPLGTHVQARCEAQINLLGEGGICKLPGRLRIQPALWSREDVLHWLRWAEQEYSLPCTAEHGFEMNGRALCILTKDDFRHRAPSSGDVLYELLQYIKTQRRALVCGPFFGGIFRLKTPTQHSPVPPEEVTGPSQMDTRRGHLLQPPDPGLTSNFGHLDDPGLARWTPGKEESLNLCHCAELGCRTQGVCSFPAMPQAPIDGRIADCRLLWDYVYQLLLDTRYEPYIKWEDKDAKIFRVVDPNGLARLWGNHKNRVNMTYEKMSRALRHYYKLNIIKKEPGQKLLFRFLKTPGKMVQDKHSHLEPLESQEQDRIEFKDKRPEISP
Method in brief: as §1

ETV3 = molecular target: T12, ETV3 (Homo sapiens, UniProt P41162-2 1-143)
T12 sequence: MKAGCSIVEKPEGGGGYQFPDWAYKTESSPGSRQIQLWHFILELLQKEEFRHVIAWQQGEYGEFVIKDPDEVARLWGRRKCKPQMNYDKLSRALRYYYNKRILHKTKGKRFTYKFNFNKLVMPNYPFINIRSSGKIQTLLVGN
Method in brief: as §1

ETV6 = ETV6 (Homo sapiens, UniProt P41212 1-452)
ETV6, sequence (P41212 whole entry): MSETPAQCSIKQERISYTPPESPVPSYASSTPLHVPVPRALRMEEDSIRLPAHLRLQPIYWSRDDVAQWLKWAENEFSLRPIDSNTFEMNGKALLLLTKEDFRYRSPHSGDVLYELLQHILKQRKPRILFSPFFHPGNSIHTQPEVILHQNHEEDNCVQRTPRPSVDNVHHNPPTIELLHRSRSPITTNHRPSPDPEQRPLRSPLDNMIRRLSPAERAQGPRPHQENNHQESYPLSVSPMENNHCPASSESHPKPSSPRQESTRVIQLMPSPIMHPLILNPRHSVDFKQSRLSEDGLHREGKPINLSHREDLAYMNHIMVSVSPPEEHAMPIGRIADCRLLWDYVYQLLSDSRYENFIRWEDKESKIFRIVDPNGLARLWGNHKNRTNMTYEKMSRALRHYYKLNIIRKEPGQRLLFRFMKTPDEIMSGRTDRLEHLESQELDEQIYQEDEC
Method in brief: as §1

Question: With TCACCG as the sequence, how does the binding signal (ELK1) read?
Answer: 1.16 fold enrichment (6-mer frequency, TF over GST control)

Question: And the binding signal (GABPA)?
Answer: 1.2 fold enrichment (6-mer frequency, TF over GST control)

Question: And the binding signal (ERG)?
Answer: 1.14 fold enrichment (6-mer frequency, TF over GST control)

Question: What about the binding signal (ELF1) of the same sequence?
Answer: 1.11 fold enrichment (6-mer frequency, TF over GST control)

Question: What about the binding signal (EHF) of the same sequence?
Answer: 1.05 fold enrichment (6-mer frequency, TF over GST control)

Question: And the binding signal (FEV)?
Answer: 1.18 fold enrichment (6-mer frequency, TF over GST control)

Question: And the binding signal (ETV5)?
Answer: 1.13 fold enrichment (6-mer frequency, TF over GST control)

Question: And the binding signal (ELF4)?
Answer: 1.21 fold enrichment (6-mer frequency, TF over GST control)

Question: And the binding signal (ELK4)?
Answer: 1.04 fold enrichment (6-mer frequency, TF over GST control)

Question: And the binding signal (ELF3)?
Answer: 1.07 fold enrichment (6-mer frequency, TF over GST control)

Question: What about the binding signal (ETV1) of the same sequence?
Answer: 1.15 fold enrichment (6-mer frequency, TF over GST control)

Question: What about the binding signal (ERF) of the same sequence?
Answer: 1.05 fold enrichment (6-mer frequency, TF over GST control)

Question: And the binding signal (ETV3L)?
Answer: 1.09 fold enrichment (6-mer frequency, TF over GST control)

Question: And the binding signal (ETS2)?
Answer: 1.15 fold enrichment (6-mer frequency, TF over GST control)

Question: And the binding signal (ETV7)?
Answer: 1.02 fold enrichment (6-mer frequency, TF over GST control)

Question: What about the binding signal (ETV3) of the same sequence?
Answer: 1.05 fold enrichment (6-mer frequency, TF over GST control)

Question: What about the binding signal (ETV6) of the same sequence?
Answer: 1.03 fold enrichment (6-mer frequency, TF over GST control)

— paper PMC7862700, “An all-to-all approach to the identification of sequence-specific readers for epigenetic DNA modifications on cytosine”
